# Measurements published in PubChem BioAssay AID1347076 (National Center for Advancing Translational Sciences (NCATS), 2019).
# Screen size: about 400,000 compounds; about 13,000 (3.2%) were called active. Not shown: some 18% with an inconclusive outcome. The list comes from a sample in which actives are over-represented; it also holds similar structures and randomly drawn compounds. Values without a mark were called inactive. Calls follow the shape of the dose curve; as a rule, active = well fitted cell-killing curve with a large enough effect; inconclusive = small, poorly fitted or top-dose-only effect, or effect the other way; inactive = flat fitted curve, though single readings scatter.
# Experiment: qHTS assay for MDR1-selective chemotherapeutics: Primary screen using the drug-selected MDR subline cells KB-V1; also: nearly all actives have a fitted effect of over 60% in size
# Conditions: KB-V1 MDR cells viability, CellTiter-Glo, 72 h; series mostly up to 46.1 µM; activity change, negative = cytotoxicity: at the top concentration
# Summary of the method: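 Drug-selected KB-V1 cells, grown in DMEM lacking phenol red with 10% FBS, receive compound titrations; after three days at 37 degrees C, surviving cell ATP is quantified by CellTiter-Glo luminescence and responses normalized and curve-fitted.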
# % is scaled to controls: 0 for no effect and ±100 for the full control effect; potency is read from the fitted curve at half-maximal effect.
SMILES,"activity change, negative = cytotoxicity [%]",Potency
COc1ccc(-c2nc(CN3CCC(C(=O)NCCN(CC(C)C)CC(C)C)CC3)c(C)o2)cc1OC,-0.507,
Cc1csc(NCC(=O)c2c[nH]c3ccccc23)n1,-17.4,
CCOc1ccc(Cl)cc1-c1cc(C(=O)NCc2cccs2)[nH]n1,-10.2,
C[C@H](O)[C@@H]1C(=O)N2CCc3c([nH]c4ccccc34)[C@@H]2C[C@@H]1N(C)C(=O)Nc1ccc(F)cc1,0.0676,
CCCCn1c(SCC(=O)NCC2CCCO2)nc2ccc(N3CCOCC3)cc2c1=O (stereo not drawn),,3.66 µM (active)
CCn1cc(C(=O)NCCc2ccccc2)c(=O)c2cc(S(=O)(=O)N3CCCCCC3)ccc21,7.64,
COc1ccc(C(CCNCc2ccccc2F)c2ccc(F)cc2)cc1 (stereo not drawn),,14.6 µM (active)
COc1ccc2cc(C(=O)O)n(CC(=O)c3ccccc3)c2c1,8.89,
CC(C)NC(=O)C1(C)CCCCCN1C(=O)c1ccc(-c2ccccc2)cc1 (stereo not drawn),-1.14,
COc1ccc(NS(=O)(=O)c2cc(C(=O)Nc3ccccc3C(=O)O)ccc2C)cc1,17,
CC(C)N1C(=O)c2ccccc2NC(=O)C1C(=O)NCc1cccs1 (stereo not drawn),7.86,
CCc1ccc(N(CC)C(=O)CCn2cnc3onc(-c4ccc(F)cc4)c3c2=O)cc1,6.69,
Cn1c(=O)c2c(nc(NCc3ccccc3)n2CC(N)=O)n(C)c1=O,-8.35,
Cc1nc(C(F)(F)F)ccc1C(=O)N1CCC1(C)C(=O)NS(=O)(=O)c1ccc(F)cc1F (stereo not drawn),4.73,
C[C@H]1CN([C@@H](C)CO)C(=O)c2cc(-c3cccc(F)c3)cnc2O[C@@H]1CN(C)S(C)(=O)=O,3.71,
COc1ccc(-n2nnnc2SCC(=O)c2ccc(OC)c(OC)c2)cc1,,18.4 µM (active)
CN(C)C1=C2C=CC=CC2/C(=C2/C=Cc3ccccc32)C=C1 (stereo not drawn),6.11,
COc1cccc(C(=O)Nc2nc3ccc(S(C)(=O)=O)cc3s2)c1,-24.1,
CC(=O)Nc1ccc(CNc2nc(NCCN(C)C)nc3cc(-c4ccccc4)sc23)cc1,16.7,
CC(C)c1cc(C(N)=O)c(NC(=O)c2cccc(COc3ccc(Br)cc3)c2)s1,,20.6 µM (active)
CC1CCN(c2ccc([N+](=O)[O-])cc2C(N)=O)CC1,-27.9,
CCOC(=O)C1CCC(CN(Cc2ccc(OC)cc2)S(=O)(=O)c2ccc(F)c(C(=O)Nc3cc(C)ccc3C)c2)CC1 (stereo not drawn),22.9,
COc1ccc(-c2ccc(C(=O)NCCN3CCOCC3)c3occc23)c(C)c1,0,
CC(C)OC(=O)CC(=O)CC(O)c1cccc([N+](=O)[O-])c1 (stereo not drawn),1.32,
CN(c1ccccc1)S(=O)(=O)c1ccc(C(=O)NCc2cccnc2)cc1,-8.64,

SMILES,"activity change, negative = cytotoxicity [%]",Potency
O=S(=O)(Cc1ccc(Cl)cc1Cl)c1ccc(Cl)cc1,,1.46 µM (active)
CCCCC(CCC(=O)Nc1ccc(C(=O)OCC)cc1)C(=O)O (stereo not drawn),3.69,
Fc1ccc2c(c1)C(c1cccnc1)=NNC(c1cccs1)=N2,,11.6 µM (active)
COC(=O)c1cc(NC(=O)CCS(=O)(=O)c2cc(Br)cc3c2N(C(=O)C2CC2)CC3)cc(C(=O)OC)c1,7.94,
Oc1c(CN2CCCC2)cc(COCc2ccccc2)c2cccnc12,,20.6 µM (active)
O=C(O)CCCCCNc1ncnc2ccc(Br)cc12,-28.3,
CCn1cc(C(=O)N2CCN(C3CCCCC3)CC2)c2cc(OC)c(OC)cc2c1=O,17.4,
O=C(NCc1ccccc1)C1CCCN(S(=O)(=O)c2cccs2)C1 (stereo not drawn),-11.5,
Cc1cc2nn(-c3ccc(Cl)cc3)nc2cc1NC(=O)C(C)C,,inactive
Cc1ccnc(N2CCC(C(=O)NC3CCCCCC3)CC2)n1,,16.4 µM (active)
COCCOCCn1cnc2ccccc21,-0.954,
COc1ccc(-c2ccc(=O)n(CC(=O)Nc3ccc(Br)cc3F)n2)cc1,5.96,
COC(=O)[C@]12CCCCC=C1N(Cc1ccc3c(c1)OCO3)C(=O)[C@H](CC(=O)N1CCOCC1)C2,-24.6,
S=c1[nH]c(-c2cccs2)cn1-c1ccccc1,-1.38,
COc1ccc(NC(=O)C2Cc3c(-c4ccc5c(c4)OCO5)ccnc3O2)cn1 (stereo not drawn),,20.6 µM (active)
Cc1ccc(Cn2c(=O)n(Cc3nc(-c4ccccc4)no3)c(=O)c3cc4c(cc32)OCO4)cc1,1.08,
c1ccc(-c2nc(NCc3ccco3)c3ccccc3n2)cc1,,23.1 µM (active)
O=C(CN(c1ccccc1)S(=O)(=O)c1ccc(Cl)cc1)Nc1ccccc1C(=O)N1CCCC1,,5.8 µM (active)
CCC(c1nnnn1C1CCCC1)N(Cc1cccs1)Cc1cc2cccc(C)c2[nH]c1=O (stereo not drawn),,23.1 µM (active)
O=C(C[C@H]1C[C@H]2c3cc(NS(=O)(=O)c4ccc(F)cc4)ccc3O[C@H]2[C@H](CO)O1)NCc1cc(F)ccc1F,5.71,
COCCNS(=O)(=O)c1cc(-c2nn3c(C)nnc3c3ccccc23)ccc1C,5.47,
CC(C)Oc1cccc(-c2cnc(N3CCC(C(N)=O)CC3)s2)c1,0,
CCN(CC)c1ccc(NC(=O)CN2CCN(CC(=O)Nc3ccc(Cl)cc3)CC2)cc1,-7.77,
CN(c1ccccc1)S(=O)(=O)c1ccc(Cl)c(C(=O)OCC(=O)NCc2ccco2)c1,2.26,
COc1cccc(C(=O)Nc2cccnc2)c1OC,8.39,

SMILES,"activity change, negative = cytotoxicity [%]",Potency
COc1ccc(C2=NN(C(C)=O)C(c3ccccc3)C2)cc1 (stereo not drawn),-2.5,
COc1ccc(-c2nn(-c3ccccc3)cc2C(=O)Nc2nccs2)cc1OC,-9.36,
Cc1nnc(NC(=O)CSc2nc(C3CCCCC3)nc3ccccc23)s1,-17.9,
C=CCOc1cccc(C2NC(=O)c3ccccc3O2)c1 (stereo not drawn),-7.2,
O=c1c2ccccc2nc2n1C(CSCc1cccc(C(F)(F)F)c1)CS2 (stereo not drawn),,2.59 µM (active)
CCN(CC)CCNC(=O)c1ccc(NC(=O)c2cc(-c3ccncc3)nc3ccccc23)cc1,-4.9,
COC(=O)[C@@]12C[C@@H](CC(=O)NCCCCc3ccccc3)C(=O)N(Cc3ccccc3)C1=CCC(C)(C)C2,,23.1 µM (active)
CN1CCN(C2Cc3ccc(Cl)cc3Sc3ccc(F)cc32)CC1 (stereo not drawn),,16.4 µM (active)
CCS(=O)(=O)N1CCCC(C(=O)NCc2ccc(C)cc2)C1 (stereo not drawn),9.47,
COc1ccccc1CNC(=O)CCCCn1c(=O)c2ccccc2n(CC(=O)Nc2cc(Cl)ccc2C)c1=O,-4.31,
O=S(=O)(NCc1ccc(Cl)cc1Cl)c1cccs1,-2.09,
CN(C)c1ccc(/C=C/c2sc3ccccc3[n+]2C)cc1,13.9,
Cc1cccc(Nc2nc(C)nc(N)c2S(=O)(=O)c2ccccc2)c1,-14.7,
Cc1cccc(CNC(=O)c2cnc3sc(N4CCCCC4)nn3c2=O)c1,0,
Cc1ccc(C(=O)NCCNC(=O)c2cnccn2)cc1,-5.06,
COc1ccc(NC(=O)N2CCCC(C(=O)Nc3ccccc3OC)C2)cc1 (stereo not drawn),3.84,
COc1ccc(OCC(=O)Nc2cc(C)c(Cl)cc2OC)c([N+](=O)[O-])c1,0,
CCOC(=O)C1CCN(C(=O)c2ccc3c(=O)n4nc(Nc5ccccc5CC)sc4nc3c2)CC1,-15.5,
O=C(NCC1CCCO1)c1ccc2ccccc2n1 (stereo not drawn),20.7,
Cc1ccc(S(=O)(=O)N2C[C@H]3n4c(=O)ccc(=O)n4C[C@H](OC(=O)NC4CCCC4)[C@@]3(O)C2)cc1,6.2,
S=C(NCC1CCCO1)N1CCN(c2ccc(Cl)c(Cl)c2)CC1 (stereo not drawn),,7.31 µM (active)
Cc1cccc(S(=O)(=O)N(C)C[C@@H]2OCc3cnnn3CCCC(=O)N([C@H](C)CO)C[C@@H]2C)c1,1.87,
COc1ccc(C=C2CCC3C(CCCC34OCCO4)C2=O)cc1 (stereo not drawn),-14.5,
COc1ccc(C(=O)CC(=O)C(=O)Nc2cc([N+](=O)[O-])ccc2OC)cc1,-1.07,
O=c1c2ccccc2nc(N/N=C/c2ccccc2)n1O,-11.6,

SMILES,"activity change, negative = cytotoxicity [%]",Potency
COc1ccc(C(=O)Oc2cc(/C=N/NS(=O)(=O)c3ccc(C)cc3)ccc2OC)cc1,,14.6 µM (active)
CCCNC(=O)c1cc(C2CCCCN2S(=O)(=O)c2cn(C)cn2)on1 (stereo not drawn),4,
O=C(NC1CCCCC1)C(c1cc2ccccc2o1)n1c(=O)c(-c2ccco2)nc2ccccc21 (stereo not drawn),0.699,
CCC(C)N1C(=O)S/C(=C/c2ccc(Sc3nc4ccccc4[nH]3)o2)C1=O (stereo not drawn),,5.17 µM (active)
Cc1c(C(=O)N(C)C)sc2c1c(=O)n(-c1ccc(F)cc1)c(=O)n2CC(=O)N(C)c1ccccc1,7.18,
COc1ccc(NC(=O)COC(=O)C2COc3ccccc3O2)cc1 (stereo not drawn),18.6,
CCN(CC)C(=O)C1=C(C)N(Cc2ccc(OC)cc2)C(=O)C(CC(=O)NCCCCc2ccccc2)C1 (stereo not drawn),5.55,
Cc1cn([C@H]2C[C@H](O)[C@@H](CNC(=O)[C@H](N)Cc3cccnc3)O2)c(=O)[nH]c1=O,-5.22,
CCOc1ccc2[nH]c(=S)sc2c1,-0.715,
C[C@@H]1CN([C@H](C)CO)C(=O)CCCn2nncc2CO[C@@H]1CN(C)C(=O)OCc1ccccc1,-11,
O=C(NC1CCCCCC1)c1cccnc1Sc1ccc(Cl)cc1,2.94,
CCc1nc2c(OCc3ccccc3)cccn2c1N(C)C(=O)c1ccco1,-2.97,
CCNC(=O)C1CCCN(C(=O)c2ccc(OC)cc2OC)CC1 (stereo not drawn),2.93,
Cc1ccc(C(=O)N2c3ncnn3C3(CCCCC3)[C@@H]3CCCC[C@@H]32)cc1,-14.7,
O=C(Cn1c(-c2ccc(Cl)cc2)noc1=O)N1CCN(c2ccccc2F)CC1,,9.2 µM (active)
Cc1cccc(C(=O)OCC(=O)Nc2ccc(F)cc2)c1,2.36,
O=C(CN1CCOCC1)N1CCCc2c1c(=O)oc1ccc(OCc3ccccc3)cc21,,18.4 µM (active)
COc1ccc(S(=O)(=O)N2CCCCC2c2cc(C(=O)NCc3ccc(F)cc3)no2)cc1 (stereo not drawn),-24.5,
COc1cc(NS(=O)(=O)c2ccc(NC(C)=O)cc2)cc(OC)c1,-3.57,
Cc1cccc(CN2CCN(C3CN(Cc4ccccc4)S(=O)(=O)C3)CC2)c1 (stereo not drawn),1.24,
CC(NS(=O)(=O)c1ccc(Br)cc1)C(=O)NCC1CCCO1 (stereo not drawn),22.2,
CC(C)(C)c1ccc(C(=O)NCCn2c(N)c(C#N)c3nc4ccccc4nc32)cc1,-6.17,
O=C(Nc1cccc(Cc2ccccc2)c1)Nc1ccc2nc([C@@H]3O[C@H](CO)[C@@H](O)[C@H](O)[C@H]3O)[nH]c2c1,-6.5,
